# About 3,600 (5.5%) of roughly 65,000 compounds were called active.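 Rule for the calls: active = at 10 µM, mean starting fluorescence two-fold or more over control wells; inactive = the rest.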 Shown is part of a subset that was picked to be rich in actives.
# Experiment: intrinsic fluorescence of library compounds, ex339/em460 – biochemical, MLSMR library, data from DPM-DC assay, artefact control, profiling panel (AID 709);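 note: signal is the first read of a kinetic run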
# Settings: compound autofluorescence, ex339/em460 nm, NADH buffer; at 10 µM; hits give high values
row,Structure (SMILES),fluorescence fold increase
1,COC(=O)COc1cc(C)cc2oc(=O)c3c(c12)CCCC3,2.2 (active)
2,CCOC(=O)C(O)(c1ccc(NC(=O)c2ccco2)c(OC)c1)C(F)(F)F (stereo not given),1.11 (inactive)
3,OC(CNC1CCCCC1)c1ccccc1 (stereo not given),1.04 (inactive)
4,CCOC(=O)c1c(-c2ccccc2)oc2ccc(OC(=O)N(C)C)cc12,3.72 (active)
5,CCC/C(=N\O)c1c[nH]c2ccccc12,1.08 (inactive)
6,CCOC(=O)c1c(N)n(Cc2ccccc2)c2nc3ccccc3nc12,4.96 (active)
7,O=C(O)C1CSC(c2cccnc2)N1 (stereo not given),1.05 (inactive)
8,CC1(C)C(c2ccccc2)=NC(c2cccnc2)=[N+]1[O-],1.1 (inactive)
9,CC1=C(C(=O)Nc2ccccc2)SCCO1,1.08 (inactive)
10,CCOC(=O)CC1=C(C(=O)OCC)C2(C(=O)N1)C(C(=O)OC)=C(N)Oc1ccccc12 (stereo not given),1.12 (inactive)
11,CCOC(=O)C1=C(C)OC(N)=C(C(=O)OC)C12C(=O)Nc1ccc(Br)cc12 (stereo not given),1.1 (inactive)
12,O=C(c1cc2nc(-c3ccccc3)cc(-c3ccccc3)n2n1)N1CCC2(CC1)OCCO2,2.35 (active)
13,N[C@@H](Cc1c[nH]c2ccccc12)c1nnc(SCc2c(F)cccc2Cl)o1,1.15 (inactive)
14,CN1CCN(C(=O)COc2ccc(C(C)(C)C)cc2Br)CC1,1.12 (inactive)
15,CCOC(=O)c1c(C)c(C(=O)N2CCC3(CC2)OCCO3)c(C)n1CC,1.05 (inactive)
16,O=C(c1cc(-c2ccncc2)nc2ccccc12)N1CCC2(CC1)OCCO2,1.11 (inactive)
17,Cc1cccc(-n2c(C)nc3cc(C(=O)N4CCC5(CC4)OCCO5)ccc32)c1,1.13 (inactive)
18,COc1ccc(CCn2c(O)c(C=NC3CC3)c(=O)[nH]c2=O)cc1OC,1.06 (inactive)
19,COc1ccc(C(=O)CC2C(=O)N(C)C(=O)N(C)C2=O)cc1,1.08 (inactive)
20,CCc1cccc2c(C#N)cn(CC(=O)N3CCOCC3)c12,1.27 (inactive)
